In publication PMC5540273 (PLoS ONE, 2017):

test system: LATS1; details: concentration: 1 μM, replicates: in singlicate; n = 1
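Note: KINOMEscan kinase panel screen.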

| Compound | %Inh |
| --- | --- |
| CCn1c(-c2ccoc2)nc2cnccc21 [SB-733887] | 19% |
| Nc1nc(-c2ccccc2F)c(-c2ccnc3ccccc23)s1 [GW560459] | 0% |
| COc1cc(Nc2ccnc3ccc(C(F)(F)F)cc23)cc(OC)c1OC [GW577382] | 0% |
| COC(=O)c1c(-c2ccccc2)c2cc(Br)ccc2c(=O)n1Cc1ccc(S(C)(=O)=O)cc1 | 31% |
| O=C(Nc1n[nH]c2nc(-c3ccccc3)c(Cl)cc12)C1CC1 [SB-734909] | 0% |
| Nc1nc(N)c2nc(-c3ccccc3)[nH]c2n1 [SKF-12778] | 0% |
| Cc1c(Cn2c(C)nn3c(=O)cc(N4CCO[C@H](C)C4)nc23)cccc1C(F)(F)F [GSK2373690] | 0% |
| COc1cccc(C2=C(Nc3cccc(C(=O)O)c3)C(=O)NC2=O)c1 [SB-390770] | 0% |
| CCCNC(=O)Nc1ccc(Oc2ncnc3ccn(C)c23)cc1 | 44% |
| Cc1ccc(-c2ccc3c(ccc4sc5c(c43)NC[C@@H](C)N=C5N(C)C)n2)cn1 | 0% |
| CN1C(=O)C(Nc2cc(Cl)c(O)c(Cl)c2)=C(c2ccc(Cl)cc2)C1=O [SB-404321] | 0% |
| COc1cc(Nc2nccc(N3CCC(NC(=O)C4COc5ccccc5O4)C3)n2)cc(OC)c1OC (centres unmarked) [GSK1379761] | 3% |
| COc1ccc(-c2coc3ccc(-c4nnc(SCc5cccc(C#N)c5)o4)cc23)cc1 | 29% |
| COc1cc(Nc2nccc(N3CCC(NC(=O)C(C)c4ccc(Cl)cc4)C3)n2)cc(OC)c1OC (centres unmarked) [GSK1379757] | 0% |
| COC(=O)c1c(-c2ccccc2)c2cc(Br)ccc2c(=O)n1Cc1ccc(NC(=O)CCC(=O)O)cc1 | 27% |
| COc1cccc(-n2cnc3c(N)ncnc32)c1 [SKF-97416] | 8% |
| O=C(NCc1cccs1)c1cc(C(=O)c2c(Cl)cccc2Cl)c[nH]1 [GW823670] | 0% |
| C[C@@H]1CC[C@H](C(=O)NC2CCCCC2)CN1c1cc(-c2ccc3c(N)n[nH]c3c2)nc(N)n1 [GSK2291363] | 0% |
| Cc1nnc(-c2ccc3ncn(-c4ccc(S(C)=O)cc4)c3c2)o1 (centres unmarked) | 43% |

| Compound | %Inh |
| --- | --- |
| O=C1NC(=O)C(c2ccccc2)=C1Nc1cccc(O)c1 [SB-390534] | 21% |
| COc1ccc(-c2cc3c(C)nc(N)nc3n([C@H]3CC[C@H](OCCO)CC3)c2=O)cn1 | 26% |
| Cc1nnc(-c2ccc(C)c(-c3ccc(C(=O)O)cc3)c2)o1 [GW608005] | 0% |
| Cc1cccc(-c2cc(-c3c[nH]nc3-c3ccccn3)ccn2)c1 [GW679395] | 0% |
| Nc1ncnc2c1ncn2-c1ccc(Cl)cc1 [AH2635] | 0% |
| Cl.NS(=O)(=O)c1cccc(Nc2cc(-c3ccc(F)cc3)n[nH]2)c1 [GW824645] | 0% |
| Fc1cccc(CSc2nnc(-c3ccc4c(c3)CCO4)o2)c1 | 20% |
| CCC(=O)c1c(-c2ccccc2)c2cc(Cl)ccc2c(=O)n1Cc1cc(S(C)(=O)=O)n(CC(N)=O)n1 | 0% |
| FC(F)(F)c1ccc(-c2ncn(CCCN3CCOCC3)c2-c2ccncc2)cc1 [SB-217780] | 0% |
| Cc1ccc(Oc2ccc(Nc3ncnc4cc[nH]c34)cc2C)cn1 | 26% |
| Cc1cccc(-c2nc(Nc3ccc4c(cnn4C)c3)c3ccccc3n2)n1 [GW876731] | 0% |
| O=C(NCCNc1ccnc(Nc2ccc(F)cc2)n1)Nc1ccc2c(c1)OCO2 [GSK1379882] | 0% |
| Nc1ncnc2c1ncn2-c1cccc(F)c1 [SKF-97560] | 0% |
| Cc1nc(N(C)[C@H]2CN(C(=O)CC#N)CC[C@H]2C)c2cc[nH]c2n1 | 7% |
| CCC(=O)c1c(-c2ccccc2)c2cc(Cl)ccc2c(=O)n1Cc1ccc(C(=O)O)cc1 | 2% |
| COc1cc2ncn(-c3cc(OCCCc4ccccc4)c(C(N)=O)s3)c2cc1OC [GSK205189] | 0% |
| CCCC(=O)Nc1n[nH]c2ncc(-c3cccc4ccccc34)cc12 [SB-642057] | 0% |
| CN(C)c1cc(-c2ccc3c(N)n[nH]c3c2)nc(N)n1 [GSK2219329] | 0% |

test system: LATS2; details: concentration: 1 μM, replicates: in singlicate; n = 1

| Compound | %Inh |
| --- | --- |
| CCn1c(-c2ccoc2)nc2cnccc21 [SB-733887] | 60% |
| Nc1nc(-c2ccccc2F)c(-c2ccnc3ccccc23)s1 [GW560459] | 0% |
| COc1cc(Nc2ccnc3ccc(C(F)(F)F)cc23)cc(OC)c1OC [GW577382] | 0% |
| COC(=O)c1c(-c2ccccc2)c2cc(Br)ccc2c(=O)n1Cc1ccc(S(C)(=O)=O)cc1 | 30% |
| O=C(Nc1n[nH]c2nc(-c3ccccc3)c(Cl)cc12)C1CC1 [SB-734909] | 24% |
| Nc1nc(N)c2nc(-c3ccccc3)[nH]c2n1 [SKF-12778] | 0% |
| Cc1c(Cn2c(C)nn3c(=O)cc(N4CCO[C@H](C)C4)nc23)cccc1C(F)(F)F [GSK2373690] | 0% |
| COc1cccc(C2=C(Nc3cccc(C(=O)O)c3)C(=O)NC2=O)c1 [SB-390770] | 0% |
| CCCNC(=O)Nc1ccc(Oc2ncnc3ccn(C)c23)cc1 | 11% |
| Cc1ccc(-c2ccc3c(ccc4sc5c(c43)NC[C@@H](C)N=C5N(C)C)n2)cn1 | 18% |
| CN1C(=O)C(Nc2cc(Cl)c(O)c(Cl)c2)=C(c2ccc(Cl)cc2)C1=O [SB-404321] | 0% |
| COc1cc(Nc2nccc(N3CCC(NC(=O)C4COc5ccccc5O4)C3)n2)cc(OC)c1OC (centres unmarked) [GSK1379761] | 0% |
| COc1ccc(-c2coc3ccc(-c4nnc(SCc5cccc(C#N)c5)o4)cc23)cc1 | 11% |
| COc1cc(Nc2nccc(N3CCC(NC(=O)C(C)c4ccc(Cl)cc4)C3)n2)cc(OC)c1OC (centres unmarked) [GSK1379757] | 1% |
| COC(=O)c1c(-c2ccccc2)c2cc(Br)ccc2c(=O)n1Cc1ccc(NC(=O)CCC(=O)O)cc1 | 17% |
| COc1cccc(-n2cnc3c(N)ncnc32)c1 [SKF-97416] | 1% |
| O=C(NCc1cccs1)c1cc(C(=O)c2c(Cl)cccc2Cl)c[nH]1 [GW823670] | 0% |
| C[C@@H]1CC[C@H](C(=O)NC2CCCCC2)CN1c1cc(-c2ccc3c(N)n[nH]c3c2)nc(N)n1 [GSK2291363] | 72% |
| Cc1nnc(-c2ccc3ncn(-c4ccc(S(C)=O)cc4)c3c2)o1 (centres unmarked) | 8% |

| Compound | %Inh |
| --- | --- |
| O=C1NC(=O)C(c2ccccc2)=C1Nc1cccc(O)c1 [SB-390534] | 0% |
| COc1ccc(-c2cc3c(C)nc(N)nc3n([C@H]3CC[C@H](OCCO)CC3)c2=O)cn1 | 11% |
| Cc1nnc(-c2ccc(C)c(-c3ccc(C(=O)O)cc3)c2)o1 [GW608005] | 0% |
| Cc1cccc(-c2cc(-c3c[nH]nc3-c3ccccn3)ccn2)c1 [GW679395] | 3% |
| Nc1ncnc2c1ncn2-c1ccc(Cl)cc1 [AH2635] | 24% |
| Cl.NS(=O)(=O)c1cccc(Nc2cc(-c3ccc(F)cc3)n[nH]2)c1 [GW824645] | 0% |
| Fc1cccc(CSc2nnc(-c3ccc4c(c3)CCO4)o2)c1 | 31% |
| CCC(=O)c1c(-c2ccccc2)c2cc(Cl)ccc2c(=O)n1Cc1cc(S(C)(=O)=O)n(CC(N)=O)n1 | 0% |
| FC(F)(F)c1ccc(-c2ncn(CCCN3CCOCC3)c2-c2ccncc2)cc1 [SB-217780] | 27% |
| Cc1ccc(Oc2ccc(Nc3ncnc4cc[nH]c34)cc2C)cn1 | 44% |
| Cc1cccc(-c2nc(Nc3ccc4c(cnn4C)c3)c3ccccc3n2)n1 [GW876731] | 0% |
| O=C(NCCNc1ccnc(Nc2ccc(F)cc2)n1)Nc1ccc2c(c1)OCO2 [GSK1379882] | 17% |
| Nc1ncnc2c1ncn2-c1cccc(F)c1 [SKF-97560] | 42% |
| Cc1nc(N(C)[C@H]2CN(C(=O)CC#N)CC[C@H]2C)c2cc[nH]c2n1 | 13% |
| CCC(=O)c1c(-c2ccccc2)c2cc(Cl)ccc2c(=O)n1Cc1ccc(C(=O)O)cc1 | 0% |
| COc1cc2ncn(-c3cc(OCCCc4ccccc4)c(C(N)=O)s3)c2cc1OC [GSK205189] | 15% |
| CCCC(=O)Nc1n[nH]c2ncc(-c3cccc4ccccc34)cc12 [SB-642057] | 25% |
| CN(C)c1cc(-c2ccc3c(N)n[nH]c3c2)nc(N)n1 [GSK2219329] | 2% |
